Growth inhibition data for 40 molecules are collected here from PubChem BioAssay (NCI).

Compounds without any hit were thinned out: in the full panel of roughly 79,000, 15% have a hit. Values without a mark were called inactive. Active and inactive are the calls of the source. No stated cut-off is given here; in the data, active means growth inhibition above about 70%; inactive means the rest. Where a SMILES comes first, the peptide text is derived from it. Bridges are numbered along the chain shown (N, C = ends). Roman numbers before positions name the chains, in order. The star is where a group is joined. Cbz = O=C(OCc1ccccc1)*

A short description of the first experiment: NCI Yeast Anticancer Drug Screen. Data for the sgs1 mgt1 strain (AID 161).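 Further: 0% = growth of cultures given vehicle only.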 As to conditions: S. cerevisiae sgs1 mgt1 strain, at 50.0 µM, hits give high values. In a few lines: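 Mutant yeast exposed to compound; growth scored against vehicle-only wells.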
Take `CCOC(=O)c1c(C)c(=O)cnc2c(C#N)cnn12`: the growth inhibition was -6.8%.

On to `COc1ccc(-c2c3c(n(C4OC(COC(C)=O)C(OC(C)=O)C(OC(C)=O)C4OC(C)=O)c(=S)c2C#N)CC(C)(C)CC3=O)cc1` (stereo not given), for which the growth inhibition was 10.8%.

As for `O=c1[nH]c(Nc2ccc(Cl)c(C(F)(F)F)c2)nc2nc[nH]c12`, the growth inhibition is -9.5%.

With `COC1OC(CO)C(OC(C)=O)C(OC(C)=O)C1OC(C)=O` (stereo not given), the growth inhibition was 2.9%.

Turning to `COc1cc2c(c(Cl)c1OC)CCN(C)CC2c1ccccc1` (stereo not given), the growth inhibition is -13.9%.

On to `Clc1ccccc1CSc1cc(SCc2ccccc2Cl)nc(SCc2ccccc2Cl)n1`, for which the growth inhibition was -2.25%.

As for `NNc1nnnc2ccccc12`, the growth inhibition was -0.8%.

Take `O=C(NCCCl)Oc1ccccc1`: the growth inhibition was -7.95%.

As to `CCCCn1cnc2ccc(N)cc2c1=O`, the growth inhibition is 15.3%.

Take `CCCCCCCCCCCC(=O)OCCS(=O)(=O)CCOC(=O)CCCCCCCCCCC`: the growth inhibition was -1.2%.

Consider `Cc1ccc(NC(=O)C(=O)C2NC(=S)NC2=O)c([N+](=O)[O-])c1` (stereo not given), for which the growth inhibition is 17.8%.

In the case of `CC(C)C(NC(=O)C(CSSCC(NC(=O)OCc1ccccc1)C(=O)NC(C(=O)O)C(C)C)NC(=O)OCc1ccccc1)C(=O)O` (stereo not drawn) (I: Cbz-Cys-Val-OH / II: Cbz-Cys-Val-OH; disulfide I:1-II:1; configuration not given here), the growth inhibition is -3.75%.

Consider `S=C(Cl)Sc1ccc(-c2ccc(SC(=S)Cl)cc2)cc1`, for which the growth inhibition was -10.4%.

With `NC(CSC(c1ccccc1)(c1ccccc1)c1ccc(C(=O)O)cc1)C(=O)O` (stereo not given), the growth inhibition was 18.5%.

In the case of `CCCCC1(N=[N+]=[N-])C(=O)c2cccc3c2N(CCC3)C1=O` (stereo not given), the growth inhibition is 29.9%.

For the molecule `CC1(C)OC[C@@H](O)[C@H](Br)CO1`, the growth inhibition is -20.9%.

With `C=COC(=O)C(Cc1ccccc1)NC(=O)OCc1ccccc1` (stereo not given), the growth inhibition is -23.2%.

`CCOC(=O)C12CC(COc3ccc([N+](=O)[O-])cc3)ON1OC(COc1ccc([N+](=O)[O-])cc1)C2` (stereo not given): the growth inhibition was 17.2%.

As to `CN(C)c1ccc(N=C2C=CC(=C(C#N)C#N)c3ccccc32)cc1`, the growth inhibition is -14.2%.

In the case of `O=C1CSC(c2cccnc2)N1CCN1C(=O)CSC1c1cccnc1` (stereo not given), the growth inhibition was -11.5%.

As to `CCOC(=O)N/C=C/C(C)=O`, the growth inhibition is -1.5%.

For `CCN(CC)CCCNc1ccc2ncn3c4ccc(O)cc4c(=O)c1c23`, the growth inhibition is -54%.

`CC/C(C=O)=C\NC(=O)Nc1ccccc1`: the growth inhibition was 0.8%.

For the molecule `O=S1(=O)CC=CC1`, the growth inhibition is -7.95%.

Turning to `CC(C)CCCC(C)C1CCC2C3CCC4=C/C(=N/O)CCC4(C)C3CCC12C` (stereo not given), the growth inhibition is 40.8%.

With `CCCC(C)(O)C(C)(C)C` (stereo not given), the growth inhibition was 8%.

Consider `Cc1ccsc1/C=N/Nc1nncc2ccccc12`, for which the growth inhibition is 20.6%.

As to `COc1cc2cc3c(c(O)c2c(O)c1/C=C/C(C)C)C(=O)CC(C)(OC(C)=O)C3` (stereo not given), the growth inhibition was 36.5%.

Turning to `O=P1(O)Oc2ccc3ccccc3c2-c2c(ccc3ccccc23)O1`, the growth inhibition was -6.1%.

For `Nc1cccc(OCC(O)CN2CCN(c3ccccc3)CC2)c1` (stereo not given), the growth inhibition is 0.1%.

In the case of `Cc1ccc(S(=O)(=O)/N=[N+](\[O-])c2ccc(N(C)C)cc2)cc1`, the growth inhibition is -7.55%.

Turning to `CCOC(=O)N1CCN(C(=S)N/N=C(\C)c2cnccn2)CC1`, the growth inhibition is 99.5% (active).

As to `NC1C2CC3CC1CC(C2)O3` (stereo not given), the growth inhibition was -9.4%.

Take `NCCN1CCCCCc2ccccc21`: the growth inhibition was -49.8%.

Take `[C-]#[N+]N=P(c1ccccc1)(c1ccccc1)c1ccccc1`: the growth inhibition is -27.9%.

On to `C=CCc1cc(OC)c2c(c1)C(OC)CC(c1ccc(OC)c(OC)c1)O2` (stereo not given), for which the growth inhibition is -6.05%.

On to `COc1ccc(N(C)S(=O)(=O)c2ccccc2)cc1`, for which the growth inhibition was -3.65%.

For the molecule `Nc1cccc2c1C(=O)c1c(N)cccc1C2=O`, the growth inhibition is 94.7% (active).

On to `Cc1ccc(NC2=CC(=O)c3ccccc3C2=O)cc1`, for which the growth inhibition was 17.8%.

For the molecule `COC(=O)C(=NNc1ccccc1[N+](=O)[O-])C(=O)OC`, the growth inhibition was 23.1%.

The nature of a further experiment: NCI Yeast Anticancer Drug Screen. Data for the cln2 rad14 strain (AID 165).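 Further: 0% = growth equal to vehicle treated cultures.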 Particulars: S. cerevisiae cln2 rad14 strain, at 50.0 µM, hits give high values. In a few lines: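 Growth of compound-exposed yeast (cln2 rad14 genotype) measured and expressed as inhibition relative to vehicle.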
For the molecule `CCOC(=O)c1c(C)c(=O)cnc2c(C#N)cnn12`, the growth inhibition is -33.2%.

Turning to `COc1ccc(-c2c3c(n(C4OC(COC(C)=O)C(OC(C)=O)C(OC(C)=O)C4OC(C)=O)c(=S)c2C#N)CC(C)(C)CC3=O)cc1` (stereo not given), the growth inhibition is -9.35%.

`O=c1[nH]c(Nc2ccc(Cl)c(C(F)(F)F)c2)nc2nc[nH]c12`: the growth inhibition is 9.9%.

For the molecule `COC1OC(CO)C(OC(C)=O)C(OC(C)=O)C1OC(C)=O` (stereo not given), the growth inhibition is -14.5%.

On to `COc1cc2c(c(Cl)c1OC)CCN(C)CC2c1ccccc1` (stereo not given), for which the growth inhibition was -9.5%.

As to `Clc1ccccc1CSc1cc(SCc2ccccc2Cl)nc(SCc2ccccc2Cl)n1`, the growth inhibition is 23.3%.

With `NNc1nnnc2ccccc12`, the growth inhibition was -38.2%.

Regarding `O=C(NCCCl)Oc1ccccc1`, the growth inhibition was -0.1%.

For `CCCCn1cnc2ccc(N)cc2c1=O`, the growth inhibition is -1.7%.

On to `CCCCCCCCCCCC(=O)OCCS(=O)(=O)CCOC(=O)CCCCCCCCCCC`, for which the growth inhibition was -23.9%.

Take `Cc1ccc(NC(=O)C(=O)C2NC(=S)NC2=O)c([N+](=O)[O-])c1` (stereo not given): the growth inhibition is 20.1%.

On to `CC(C)C(NC(=O)C(CSSCC(NC(=O)OCc1ccccc1)C(=O)NC(C(=O)O)C(C)C)NC(=O)OCc1ccccc1)C(=O)O` (stereo not drawn) (I: Cbz-Cys-Val-OH / II: Cbz-Cys-Val-OH; disulfide I:1-II:1; configuration not given here), for which the growth inhibition is -3.25%.

As to `S=C(Cl)Sc1ccc(-c2ccc(SC(=S)Cl)cc2)cc1`, the growth inhibition is -5.6%.

For `NC(CSC(c1ccccc1)(c1ccccc1)c1ccc(C(=O)O)cc1)C(=O)O` (stereo not given), the growth inhibition is 15.5%.

Regarding `CCCCC1(N=[N+]=[N-])C(=O)c2cccc3c2N(CCC3)C1=O` (stereo not given), the growth inhibition was 3.1%.

`CC1(C)OC[C@@H](O)[C@H](Br)CO1`: the growth inhibition was -3.95%.

For the molecule `C=COC(=O)C(Cc1ccccc1)NC(=O)OCc1ccccc1` (stereo not given), the growth inhibition was 10.6%.

In the case of `CCOC(=O)C12CC(COc3ccc([N+](=O)[O-])cc3)ON1OC(COc1ccc([N+](=O)[O-])cc1)C2` (stereo not given), the growth inhibition was 2.4%.

Turning to `CN(C)c1ccc(N=C2C=CC(=C(C#N)C#N)c3ccccc32)cc1`, the growth inhibition is -34%.

Take `O=C1CSC(c2cccnc2)N1CCN1C(=O)CSC1c1cccnc1` (stereo not given): the growth inhibition is -2.4%.

In the case of `CCOC(=O)N/C=C/C(C)=O`, the growth inhibition is -29.4%.

Regarding `CCN(CC)CCCNc1ccc2ncn3c4ccc(O)cc4c(=O)c1c23`, the growth inhibition was 11.8%.

For the molecule `CC/C(C=O)=C\NC(=O)Nc1ccccc1`, the growth inhibition is -22.9%.

Regarding `O=S1(=O)CC=CC1`, the growth inhibition is 13.2%.

For the molecule `CC(C)CCCC(C)C1CCC2C3CCC4=C/C(=N/O)CCC4(C)C3CCC12C` (stereo not given), the growth inhibition is 34.5%.

On to `CCCC(C)(O)C(C)(C)C` (stereo not given), for which the growth inhibition was 11.7%.

In the case of `Cc1ccsc1/C=N/Nc1nncc2ccccc12`, the growth inhibition is 9.05%.

Take `COc1cc2cc3c(c(O)c2c(O)c1/C=C/C(C)C)C(=O)CC(C)(OC(C)=O)C3` (stereo not given): the growth inhibition was 30.4%.

Turning to `O=P1(O)Oc2ccc3ccccc3c2-c2c(ccc3ccccc23)O1`, the growth inhibition is -16.9%.

Regarding `Nc1cccc(OCC(O)CN2CCN(c3ccccc3)CC2)c1` (stereo not given), the growth inhibition was -2.55%.

For the molecule `Cc1ccc(S(=O)(=O)/N=[N+](\[O-])c2ccc(N(C)C)cc2)cc1`, the growth inhibition was -35.7%.

For the molecule `CCOC(=O)N1CCN(C(=S)N/N=C(\C)c2cnccn2)CC1`, the growth inhibition was 99.5% (active).

Take `NC1C2CC3CC1CC(C2)O3` (stereo not given): the growth inhibition is -68.5%.

`NCCN1CCCCCc2ccccc21`: the growth inhibition was -17.4%.

With `[C-]#[N+]N=P(c1ccccc1)(c1ccccc1)c1ccccc1`, the growth inhibition is 3.2%.

Consider `C=CCc1cc(OC)c2c(c1)C(OC)CC(c1ccc(OC)c(OC)c1)O2` (stereo not given), for which the growth inhibition is 12.6%.

In the case of `COc1ccc(N(C)S(=O)(=O)c2ccccc2)cc1`, the growth inhibition was 10.8%.

For the molecule `Nc1cccc2c1C(=O)c1c(N)cccc1C2=O`, the growth inhibition is 98.7% (active).

Consider `Cc1ccc(NC2=CC(=O)c3ccccc3C2=O)cc1`, for which the growth inhibition was -26.9%.

With `COC(=O)C(=NNc1ccccc1[N+](=O)[O-])C(=O)OC`, the growth inhibition was 33.8%.
